# Source: PubChem BioAssay
# An excerpt weighted towards active compounds, which were near 4.7% of everything screened.
# TIM10 inh: inhibits growth of TIM10 yeast strain | S. cerevisiae TIM10 strain growth, BacTiter-Glo luminescence, 24 h | inhibition, % at 10 µM | actives 1.4% (n = 330,000) | AID 463195;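 active = inhibition of 40% or more at the single tested concentration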;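 note: wild-type TIM10 isogenic control strain grown at permissive 25 °C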
# SKKanGAS inh: blocks kanamycin growth of S. pyogenes SKKanGAS strain. BacTiter-Glo, 6 h. inhibition, % at 7.5 µM. actives 1.3% (n = 300,000). AID 1662;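 active = mean replicate score, as percent of positive control median, at least 50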;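 note: strain carries kanamycin resistance gene driven by streptokinase promoter and grows in 40 µg/ml kanamycin; loss of luminescence reflects streptokinase promoter inhibition or plain growth inhibition; 0% = median of DMSO wells and 100% = positive control at its reference dose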
# PfHsp90 yeast 2: reduces growth (ATP signal) of yeast expressing P. falciparum Hsp90; S. cerevisiae expressing PfHsp90, BacTiter-Glo ATP, 48 h; yeast lacking PDR1 and PDR3 efflux regulators; inhibition, % at 9.4 µM; actives 0.32% (n = 310,000);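 active = every replicate shows inhibition above about 80%, whatever the replicate mean, limit read from the data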;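 note: 0% = DMSO neutral controls and 100% = 20 µM radicicol positive controls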
# tim10-1 inh: inhibits growth of tim10-1 mutant yeast; S. cerevisiae tim10-1 ts strain growth, BacTiter-Glo, 24 h; actives 2.2% (n = 330,000); inhibition, % at 20 µM;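 active = inhibition of at least 40%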;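 note: mutant grown at 25 °C; 0% = DMSO wells with yeast and 100% = wells holding no yeast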
# tim23-1 inh: growth inhibitors of tim23-1 mutant yeast. S. cerevisiae tim23-1 growth, BacTiter-Glo luminescence, 24 h. inhibition, % at 20 µM. actives 1.3% (n = 330,000);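 active = growth inhibition of the mutant yeast at or above 50%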;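 note: temperature-sensitive mutant grown at 25 °C; plate controls were DMSO-treated mutant yeast for no effect and medium wells lacking yeast for full effect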
# ATG4B inh: blocks human ATG4B protease cleavage of LC3 substrate. Q9Y4P1. ATG4B cleavage of LC3-PLA2, NBD-HPC fluorescence, 1 h. inhibition, % at 8.33 µM. actives 0.51% (n = 340,000); in the data active = inhibition above about 40%
# Target sequence (Q9Y4P1 whole entry, looked up): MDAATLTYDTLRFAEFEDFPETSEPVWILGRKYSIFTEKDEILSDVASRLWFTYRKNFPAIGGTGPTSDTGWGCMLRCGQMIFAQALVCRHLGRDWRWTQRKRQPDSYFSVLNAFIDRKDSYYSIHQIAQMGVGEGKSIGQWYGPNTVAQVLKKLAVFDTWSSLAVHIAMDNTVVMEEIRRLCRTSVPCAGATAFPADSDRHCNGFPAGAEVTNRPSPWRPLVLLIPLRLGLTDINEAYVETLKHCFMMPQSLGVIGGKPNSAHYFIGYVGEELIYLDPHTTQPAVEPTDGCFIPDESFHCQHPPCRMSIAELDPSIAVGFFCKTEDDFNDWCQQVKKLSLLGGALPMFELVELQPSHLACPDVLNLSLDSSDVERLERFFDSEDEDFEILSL
# tim23-1 confirm: tim23-1 yeast growth inhibition, confirmed; actives 83% (n = 4,400); shares compounds with tim23-1 inh; inhibition, % at 20 µM; AID 463218; S. cerevisiae tim23-1 growth, BacTiter-Glo luminescence, 24 h;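 active = inhibition above about 39% in either of two replicate wells at 20 µM, limit read from the data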;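 note: temperature-sensitive tim23-1 mutant grown at 25 °C; 0% = DMSO wells with yeast and 100% = medium wells without yeast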
# Starred values were filed as active, the others as inactive; . = no result given.
SMILES,TIM10 inh,SKKanGAS inh,PfHsp90 yeast 2,tim10-1 inh,tim23-1 inh,ATG4B inh,tim23-1 confirm
CN1CCN(C(=O)/C(=C\c2ccccc2)c2ccccc2)CC1,0,2,0,3,-15,-4,.
CCn1cc([N+](=O)[O-])c(C(=O)N2N=C(c3cccc4ccccc34)CC2c2ccccc2O)n1 (stereo unspecified),17,39,3,16,2,-29,.
S=C(NCCNC(=S)Nc1ccccc1Cl)Nc1ccccc1Cl,-7,-1,41,1,6,2,.
Oc1ccc(C2C[C@H]3CC[C@@H]2C3)cc1O (stereo partly specified),26,3,-60,17,52*,0,25
CCCC(=O)NC(c1ccc(C(C)C)cc1)c1ccc2cccnc2c1O (stereo unspecified),-23,84*,-32,-17,57*,5,63*
O=C(Cc1ccc(Br)cc1)NNC(=O)Nc1ccc(Cl)cc1,-8,2,-4,-5,9,-6,.
Cc1coc2cc3oc(=O)c(CCC(=O)N[C@@H](CCCNC(N)=O)C(=O)O)c(C)c3cc12,-3,-1,-14,0,-5,-10,.
COc1cc(/C=C(\C#N)c2nc3ccccc3[nH]2)ccc1Oc1ccc([N+](=O)[O-])cn1,29,18,0,11,58*,13,36
N=C1/C(=C\c2ccc(-c3cccc(Cl)c3)o2)C(=O)N=C2SC=C(c3ccccc3)N12,2,17,-7,10,13,16,.
CCN(CC)S(=O)(=O)c1cc(NC(=O)c2ccccc2OCc2c(C)noc2C)ccc1C,.,.,7,.,.,-9,.
COCCCNC(=S)N/N=C/c1ccc(OC)cc1,27,40,-1,25,30,2,.
CC(=O)Oc1cc(O)c2c(c1)OC(c1ccc(OC(C)=O)c(OC(C)=O)c1)C(OC(C)=O)C2=O (stereo unspecified),-7,0,6,21,5,1,.
Cc1ccc(/C=N/NC(=O)c2csc3c2CCCC3)cc1,22,-3,.,35,63*,2,59*
COc1cc(/C=C/[N+](=O)[O-])ccc1OC(=O)/C=C/c1ccc(F)cc1,26,-11,-18,35,55*,-8,51*
CCC(=O)Nc1cccc(C2=NN(c3ccccc3)C(c3ccc(OC)cc3)C2)c1 (stereo unspecified),13,12,-42,8,51*,-3,30
O=[N+]([O-])c1cc(S(=O)(=O)Nc2ccccc2)ccc1N1CCN(c2ccc(O)cc2)CC1,19,11,11,-10,7,6,.
N#C/C(=C\c1ccc(Cl)cc1)C(=O)NC1CC1,24,4,-3,34,56*,-12,52*
O=c1cc(-c2cccc(Br)c2)oc2cccc(O)c12,1,-3,-38,-3,6,-7,.
CCc1ccc2c(c1)/C(=C/C(=O)c1cccs1)C(=O)N2,33,-7,124*,2,54*,10,-101
N#C/C(=C/c1ccc(N2CCOCC2)o1)c1nc2ccccc2[nH]1,34,.,3,18,57*,-29,66*
Cc1ccc2nc(NC(=O)c3ccco3)sc2c1,26,-4,27,37,64*,4,38
O=C(C1CCCCC1)N1CCCC(c2nc3c(nnn3Cc3ccccc3)c(=O)[nH]2)C1 (stereo unspecified),4,1,2,17,2,-5,.
Cc1ccc(-c2nc(CNC(=O)c3cc(C)on3)cs2)cc1,-8,-12,27,-11,53*,-7,41*
COc1ccc(S(=O)(=O)N2CCOC23CCN(S(=O)(=O)c2cc(F)ccc2F)CC3)cc1,-5,-3,15,35,53*,4,38
Nc1ccc(N=Nc2ccccc2)c2cccnc12,21,25,-42,36,59*,7,51*
COC(=O)c1sc(S(=O)(=O)NCCCN(C)C)c(C(=O)OC)c1C,9,3,8,7,-11,-7,.
CCCCn1c(/C=N/Nc2nc3ccccc3[nH]2)nc2ccccc21,-10,95*,-19,38,55*,14,56*
Cc1ccc(C)c(NC(=O)c2cc([N+](=O)[O-])cc([N+](=O)[O-])c2)c1,18,-3,-7,29,55*,-1,51*
O=[N+]([O-])c1ccc(/C=C/c2ccc3cccc(O)c3n2)cc1,4,-1,-18,32,10,7,.
